# Mac1 fbg enh: increases human CD11b/CD18 adhesion to fibrinogen; P05107+P11215; 0.07% of 93,000 active; K562 CD11b/CD18 adhesion to fibrinogen, ATPlite luminescence; activation, % at 10 µM;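 active means 10 µM primary screen giving 50% or more activity, confirmed by 40% or more on retest at that dose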
# Target sequence (P05107 whole entry, looked up, other chains not shown): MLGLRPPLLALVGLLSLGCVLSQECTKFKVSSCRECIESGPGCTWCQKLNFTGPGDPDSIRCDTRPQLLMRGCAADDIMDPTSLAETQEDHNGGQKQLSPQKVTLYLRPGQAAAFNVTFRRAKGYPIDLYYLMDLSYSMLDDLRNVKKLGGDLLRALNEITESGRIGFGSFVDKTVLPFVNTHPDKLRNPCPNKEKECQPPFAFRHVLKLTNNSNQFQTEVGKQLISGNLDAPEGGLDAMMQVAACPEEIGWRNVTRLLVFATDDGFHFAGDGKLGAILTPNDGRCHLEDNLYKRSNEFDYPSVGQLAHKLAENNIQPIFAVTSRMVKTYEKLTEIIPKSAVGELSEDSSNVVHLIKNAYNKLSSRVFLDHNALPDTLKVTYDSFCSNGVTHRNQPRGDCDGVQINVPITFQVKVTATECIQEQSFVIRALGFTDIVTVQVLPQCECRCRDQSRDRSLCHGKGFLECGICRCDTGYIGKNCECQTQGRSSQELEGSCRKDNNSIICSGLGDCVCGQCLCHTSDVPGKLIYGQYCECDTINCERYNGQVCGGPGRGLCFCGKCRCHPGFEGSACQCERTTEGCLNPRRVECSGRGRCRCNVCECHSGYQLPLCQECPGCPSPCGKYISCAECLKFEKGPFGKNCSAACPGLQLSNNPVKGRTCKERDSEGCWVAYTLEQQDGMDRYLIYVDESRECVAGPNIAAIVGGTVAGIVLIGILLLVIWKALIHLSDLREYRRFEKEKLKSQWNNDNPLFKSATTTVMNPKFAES
# PTK2B oligo ant: antagonists of human Pyk2 oligomerization | 0.83% of 99,000 active | Q14289 | Q293 cells, Pyk2 FERM NanoBiT luminescence; active compounds read low | z-score (the deposit names both 25 µM and 10 µM);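 active means Z-score of -3 or lower, scaled per plate to the spread of control and sample wells; inactive means z-score above -3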;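 further: negative z-score means lost luminescence so less FERM oligomerization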
# Mac1 fbg inh: inhibitors of human CD11b/CD18 binding to fibrinogen. 0.54% of 93,000 active. inhibition, % at 10 µM. P05107+P11215. K562 CD11b/CD18 adhesion to fibrinogen, ATPlite luminescence; Mn2+ added to activate the integrin;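 active means primary inhibition of 50% or more at 10 µM, then 40% or more on retest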
# MRP resist rev: reverses drug resistance mediated by MRP. H69AR cells + 2 uM doxorubicin, CellTiter-Glo, 72 h. 0.04% of 85,000 active. differential viability (reversal), % at 10 µM. AID 602;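 active means viability drop by adding the cancer drug above about 55%, with treated viability meeting a 40% cutoff, limit read from the data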;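 further: viability without doxorubicin minus viability with 2 µM doxorubicin for each compound; larger differential means the compound sensitizes cells more to doxorubicin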
# Cav3 T inh: inhibitors of human Cav3.2 T-type calcium channel; O95180; Cav3.2-expressing cells, Fluo-4 calcium fluorescence FDSS; active compounds read low; B-score at 10 µM; 4% of 100,000 active;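 active means single-dose well whose peak fluorescence ratio is a statistical outlier from its plate by either plate-standardised score or position-corrected B-score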
# MRP-1 activ: activators of MRP-1 | H69AR cells + doxorubicin, viability rescue, CellTiter-Glo | 0.61% of 140,000 active | AID 799 | viability increase, % at 10 µM;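 active means viability gain under doxorubicin at or above a set limit, the compound median plus 3 SD, cut at about 4.7% in these data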;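 further: MRP-1 overexpressing cells given doxorubicin 25 µM after compound pretreatment; 18-22 h compound pretreatment then 72 h with doxorubicin before readout; 0% = doxorubicin-only wells and 100% = vehicle-treated cells without doxorubicin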
# * = called active by the depositor; · = not tested or not shown. Rows were chosen to be rich in hits. Some 4.1% of all compounds tested hit in one or more screens of this group.
SMILES,Mac1 fbg enh,PTK2B oligo ant,Mac1 fbg inh,MRP resist rev,Cav3 T inh,MRP-1 activ
O=C(COc1ccc2ccccc2c1)Nc1ccc(Cc2ccncc2)cc1,·,0.4,·,·,-1.7,-2
CCc1ccc(-c2csc3ncn(CC(=O)N4CCOCC4)c(=O)c23)cc1,2,0.53,-8,6,-0.092,-1
CCOC(=O)c1cc2c(=O)n3cccc(C)c3nc2n(CC2CCCO2)c1=NC(C)=O (stereo unspecified),·,-0.16,·,23,5.1*,·
COC(=O)C(NNc1ccccc1C)(NC(=O)c1ccc(F)cc1)C(F)(F)F (stereo unspecified),-8,0.82,-6,·,-4.9*,-1
O=C1C(Nc2ccccc2)=C/C(=N/S(=O)(=O)c2cccs2)c2ccccc21,·,-3.8*,·,·,·,-5
CCCn1c(CN(Cc2ccccc2)Cc2ccccc2)nc2c1c(=O)n(C)c(=O)n2C,1,·,15,4,-4.4*,3
COc1ccccc1N(C(=O)CNS(=O)(=O)c1ccccc1)C(C(=O)NCc1ccco1)C(C)C (stereo unspecified),3,0.31,13,6,-0.023,-3
CCCCCSc1nnc(-c2cc(Br)ccc2N)c(=O)[nH]1,-3,1.6,35,11,-5*,-2
CCNC(=O)/C=C1\NC(C)(C)Cc2c1ccc1ccccc21,-1,0.02,5,6,-0.76,-2
CC(C)(C)n1nnnc1C(c1ccc(C(F)(F)F)cc1)N(Cc1ccc(F)cc1)Cc1ccco1 (stereo unspecified),·,-0.44,·,27,-4.3*,-3
Clc1ccccc1CN(Cc1ccccc1)c1ncnc2nc[nH]c12,·,-1.5,·,-23,-3.7*,0
CC(C)(C)c1ccc(OC(=O)c2ccc3snnc3c2)cc1,·,·,·,·,·,2
O=C(NCCc1c[nH]c2ccccc12)C(=O)NCC1OCCN1S(=O)(=O)c1ccc(Cl)cc1 (stereo unspecified),·,·,·,·,-7.1*,0
O=C(/C=C/NNC(=O)c1ccccc1)c1ccc(Br)cc1,-3,-0.25,17,-28,-3.6,6.0*
CCOc1ccc(Br)cc1/C=N/O,-1,0.12,-15,12,-2.3,-4
CC(C)(C)OC(=O)N1CCC(CC2CC(c3ccccc3)=NO2)(C(=O)O)CC1 (stereo unspecified),·,·,·,·,-0.22,·
Fc1ccc(Sc2cc(Cl)c(-c3ccccc3)nn2)cc1,·,-3.5*,·,·,-1.6,-3
COc1cccc2sc(Nc3nnc(-c4ccc(F)cc4)o3)nc12,0,·,17,-15,-4.2,-2
Fc1ccc(CN2CCCCCCC2)cc1,0,-0.91,-12,2,-0.87,-1
CC(C)(C)n1nnnc1C(c1cccc(C#N)c1)N1CCC(Cc2ccccc2)CC1 (stereo unspecified),·,-0.51,·,13,-4.8*,0
CCN(CC)S(=O)(=O)c1ccc(N=NC2=C(O)CCCC2=O)cc1,0,·,-20,·,·,-3
O=C(NC(=S)Nc1ccccn1)c1cc(-c2ccccc2)nc2ccccc12,·,-0.85,·,·,·,7.5*
Cc1cccc(Nc2nc(N)nc(CN3CCN(c4ccccc4F)CC3)n2)c1,·,-0.42,·,·,-4.9*,·
COCCNC(=O)COc1ccc(Br)cc1Cl,-3,0.46,-9,1,0.41,-3
COc1cc(C2c3c(-c4ccccc4)n[nH]c3C(=O)N2c2ccccc2)ccc1O (stereo unspecified),3,-3.1*,-3,27,-1.1,-2
SMILES,Mac1 fbg enh,PTK2B oligo ant,Mac1 fbg inh,MRP resist rev,Cav3 T inh,MRP-1 activ
CCOC(=O)N1CCN(C(=O)c2ccc3nc(N4CCCCC4)sc3c2)CC1,·,0.52,·,-8,-4.8,-1
O=C(COC(=O)COc1ccc2ccccc2c1)Nc1cc(C(F)(F)F)ccc1N1CCOCC1,·,·,·,·,·,-1
CC(SCc1ccccc1)C(=O)Nc1ccc2c(c1)OCO2 (stereo unspecified),-4,2.1,9,17,-2.5,-3
CC(NS(=O)(=O)c1ccc(F)cc1)C(c1cccs1)N1CCOCC1 (stereo unspecified),·,·,·,·,0.53,-3
Cc1cccc(-n2ccnc2SCC(=O)N2CCCc3ccccc32)c1C,-2,·,-11,·,·,-1
COCCN1C=C(C(=O)OC)C(c2ccc(OC)c(OC)c2)C(C(=O)OC)=C1,1,-0.01,-19,2,0.91,-3
COc1ccc(CN(C(=O)CSc2nnc(-c3ccccc3F)o2)c2ccc(F)cc2)cc1,5,-1.8,30,-5,-4.8*,3
Cc1cc(C(=O)N2CCN(Cc3ccc4c(c3)OCO4)CC2)on1,·,·,·,9,0.39,-1
Cc1ccccc1NC1c2ccccc2C(=O)N1Cc1ccco1 (stereo unspecified),4,·,2,2,-1.4,-4
O=C(c1cccc(C(F)(F)F)c1)N1CCC(=O)N(C(CO)Cc2ccccc2)CC1 (stereo unspecified),·,·,·,·,1.1,·
Cn1c2c(c(=O)n(C)c1=O)CN(CCc1ccccc1)CN2,6,-0.43,-33,2,-0.93,-1
CN(C)S(=O)(=O)c1cccc(NC(=S)Nc2cc(Cl)cc(Cl)c2)c1,-6,0.29,100*,·,·,-6
CCCN(C(=O)CSc1nc2c(cnn2-c2ccccc2)c(=O)[nH]1)C1CCS(=O)(=O)C1 (stereo unspecified),·,·,·,·,·,-1
COc1ccc(C2C3=C(Nc4ncnn42)c2ccccc2CC3)cc1OC (stereo unspecified),0,·,-5,6,0.21,-2
Cn1c(CN2CCCCC2)nc2cc(NC(=O)c3cccc(Br)c3)ccc21,-4,-0.9,59*,-11,0.55,-2
CCc1nc(SCc2ccc(F)cc2)[nH]c(=O)c1C#N,·,-0.27,·,17,-7.7*,0
CC(C)CCOC(=O)/C(=C/c1ccco1)NC(=O)/C=C/c1ccccc1,·,0.39,·,8,-5.8*,-2
CCOC(=O)Cc1csc(NC(=S)NC(=O)c2ccc(Cl)cc2)n1,-4,1.2,6,·,-0.96,1
CCc1nnc(NC(=O)C2COc3ccccc3O2)s1 (stereo unspecified),0,0.14,0,16,-0.042,5.1*
COc1ccc(S(=O)(=O)N2CCCC2C(=O)Nc2nnc(-c3cccnc3)s2)cc1 (stereo unspecified),-4,-0.66,24,7,-0.034,-2
COC(=O)c1ccccc1NC1=C/C(=N\S(=O)(=O)c2cccs2)c2ccccc2C1=O,-1,-5*,38,-18,-2.6,-5
Cc1ccccc1CSCC(=O)NC(=O)NCc1ccco1,1,0.67,3,-2,-2.6,-2
CN1CCN(/C=N/c2c(C#N)cnn2C)CC1,1,-0.49,-19,2,0.36,-2
CCCCCCn1c(C)nc2c(c1=O)c1nc3ccccc3nc1n2/N=C/c1ccco1,-3,-0.84,1,0,-5.1*,-2
CCN(CC)CCN1C(=O)C(=O)/C(=C(/O)c2cccc(OC)c2)C1c1ccccn1 (stereo unspecified),8,-0.53,-6,2,0.27,-2
Cn1cccc1/C=C1\CCC/C(=C\c2cccn2C)C1=O,0,0.9,22,-3,-13*,-2
O=C1c2ccccc2N2C(=O)c3ccccc3C2N1O (stereo unspecified),5,-1.5,-6,-2,-0.54,0

# Bioassay records deposited in PubChem by several laboratories.
